# Reference: PubChem BioAssay AID585 (National Center for Advancing Translational Sciences (NCATS), 2007)
# The campaign covered roughly 71,000 compounds. About 1,300 (1.8%) were called active. For the sample, actives were picked, then their nearest neighbours and some compounds at random. Unmarked numbers belong to inactive results. The call rests on the fitted dose curve.
# Target: Beta-lactamase (Escherichia coli (strain K12)) (UniProt P00811)
# Test: Promiscuous and Specific Inhibitors of AmpC Beta-Lactamase (assay without detergent); on activity change, negative = inhibition: % of control where 0% means no effect
# Settings: AmpC nitrocefin hydrolysis, absorbance 480 nm, no detergent; series mostly up to 28.7 µM; activity change, negative = inhibition: at the top concentration
# Experimental: NIH Molecular Libraries Screening Centers Network [MLSCN]
# NIH Chemical Genomics Center [NCGC]
# PI Name: Shoichet, Brian K.
# This aggregation profiling approach exploits the sensitivity of aggregate formation to detergent. Inhibition of b-lactamase is measured in the presence and absence of 0.01% Triton X-100. See Pubchem assay "Promiscuous and Specific Inhibitors of AmpC Beta-Lactamase (assay with detergent)" for related screen. Compounds that inhibit only in the absence of detergent are considered likely promiscuous aggregators.
# A screen of 1,030 compounds was performed in Brian Shoichet's lab in 96-well format. AmpC activity was measured by following the absorbance at 480 nm. Nitrocefin is a chromogenic substrate: while nitrocefin is yellow (lmax 390 nm), the product of its hydrolysis is red (lmax 486 nm, 17,000 M-1). AmpC beta lactamase was provided by Brian Shoichet and Brian Feng, UCSF.
# NCGC Assay Protocol Summary:
# 20 mM phosphate buffer, pH 7.0
# Triton X-100: No Detergent screen: 0.0001%, Detergent screen: 0.01%.
# Buffer in columns 3 and 4 as negative control (no enzyme).
# 5.3 nM AmpC in columns 1, 2, 5-48. Titration of UCSF compound 9 control (from 10 mM, then 1:2) pin-transferred to column 2. Column 1 is neutral (100% activity).
# Six uL of reagents were dispensed to 1536-well Greiner black clear bottom plates. Compounds and controls (23 nL) were transferred via Kalypsys PinTool. The plates were incubated for 15 min at room temperature, and then 2 uL of 800 uM solution of nitrocefin was added to start the reaction. The plates were immediately transferred to and read every 20 seconds for 4 min on ViewLux (Perkin-Elmer) High-throughput CCD imager using 480 nm absorbance protocol. During dispense, reagent bottles were kept submerged into 4 deg C water bath.
# Keywords: NIH Roadmap, MLSCN, MLI, MLSMR, qHTS, NCGC, AmpC Beta-Lactamase, Aggregation.
# Potency means the concentration at half of the fitted maximal effect.
# Chain of Beta-lactamase (Escherichia coli (strain K12)) (P00811 whole entry, looked up): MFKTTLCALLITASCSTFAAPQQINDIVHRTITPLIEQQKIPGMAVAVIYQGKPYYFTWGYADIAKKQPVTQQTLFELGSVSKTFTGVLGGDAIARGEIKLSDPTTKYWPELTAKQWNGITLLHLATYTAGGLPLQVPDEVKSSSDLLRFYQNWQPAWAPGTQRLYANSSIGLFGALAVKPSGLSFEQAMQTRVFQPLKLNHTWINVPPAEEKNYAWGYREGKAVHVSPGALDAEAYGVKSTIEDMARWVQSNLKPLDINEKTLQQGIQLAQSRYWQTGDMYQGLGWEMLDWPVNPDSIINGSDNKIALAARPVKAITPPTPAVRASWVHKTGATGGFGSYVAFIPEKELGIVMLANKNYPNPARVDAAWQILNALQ
SMILES,"activity change, negative = inhibition",Potency
CC1=C(C(=O)OCc2ccccc2)C(c2ccco2)n2ncnc2N1 (centres undefined),–,3.98 µM [single pt active] (active)
COc1ccc(C2CC(c3ccc(Cl)cc3Cl)Nc3nc(N)nn32)cc1OC (centres undefined),133%,–
CCN1CCN(Cc2c(O)ccc3c(=O)c(-c4ccc(OC)c(OC)c4)c(C(F)(F)F)oc23)CC1,51.9%,–
CC1=CC(C)(C)N(C(=O)CSc2nccn2C)c2cc(C)ccc21,45.9%,–
CCOC(=O)C1(C(F)(F)F)N=C(N(C)C)OC(N(C)C)=N1,-6.4%,–
COc1ccc(Cl)cc1NC(=O)c1oc(C)nc1C,22.7%,–
COc1cccc2c(=O)n(CC(=O)N3CCCCCC3)ccc12,7.4%,–
COc1cc2ccccc2cc1C(=O)Nc1ccc(S(=O)(=O)Nc2cc(C)on2)cc1,-17%,–
CCOC(=O)N1CCN(C(=O)CSc2ccc(Cl)cc2)CC1,33.7%,–
O=C(c1csnn1)N1CCC[C@@]2(CCN(c3cccc(-c4ccccc4)c3)C2)C1,73.1%,–
COc1ccc(-c2nc(CS(=O)CC(=O)NCc3cccnc3)c(C)o2)cc1OC (centres undefined),–,3.98 µM [single pt active] (active)
CC(=O)c1c(O)c(C)c(O)c(Cc2c(O)c3c(c(C(=O)/C=C\c4ccccc4)c2O)OC(C)(C)C=C3)c1O,–,12.6 µM (active)
COc1cccc(N2C(=O)C3CCCN3C2c2ccc(F)cc2)c1 (centres undefined),26.5%,–
CCOc1ccccc1N=C1NC(=O)CS1,-3.3%,–
CCOC(=O)c1c(NC(=O)CCC(=O)NCc2ccco2)sc2c1CCCC2,102%,–
CC(C)(C)NC(=O)NC(=O)COC(=O)Cn1c(C(F)(F)F)nc2ccccc21,24%,–
COc1ccc(-c2nc(CS(=O)CC(=O)N3CCC4(CC3)OCCO4)c(C)o2)cc1 (centres undefined),41.7%,–
C=CCOC(=O)COCCC(C)C,-14.9%,–
O=C(Cc1ccccc1)n1nc(-c2ccccc2)nc1NCc1ccco1,–,3.98 µM [single pt active] (active)
COC(=O)N1CCC2(CCCN(Cc3ccccc3OC)C2)CC1,0.4%,–
CCOc1ccccc1C1CC(c2ccccc2)Nc2nc(N)nn21 (centres undefined),–,3.98 µM [single pt active] (active)
Cc1cccc(CC(=O)Nc2c3c(nn2-c2cccc(Cl)c2)CS(=O)C3)c1 (centres undefined),44.1%,–
COc1ccccc1N1CCN(c2nc3ccccc3n3nnnc23)CC1,33.4%,–
Oc1ccc2ccccc2c1C=NCc1c(O)ccc2ccccc12,-20.6% [at 5.75 µM],–
COC(=O)c1c(NC(=O)CSc2nc3c(c(=O)n(C)c(=O)n3C)n2C(C)C)sc(C)c1C,27.8%,–
CN1CCN(CCCNC(=O)c2cc3c(=O)oc4ccccc4c3s2)CC1,13.6%,–
Cc1ccc(NC(=O)CS(=O)CC(=O)N(c2ccccc2)C(C)C(=O)NC2CCCC2)cc1 (centres undefined),76.9%,–

SMILES,"activity change, negative = inhibition",Potency
CN(C)c1nc(N)nc(CSc2nnnn2-c2cccc3ccccc23)n1,67.3%,–
CCCNS(=O)(=O)c1ccc(CCC(=O)NCc2cccnc2)cc1,11.5%,–
CC1(C)CC(=O)C=C(NC2CC(C)(C)NC(C)(C)C2)C1,-7.6%,–
CN/C(=C\[N+](=O)[O-])NCCSCc1csc(CN(C)C)n1,-0.3% [at 12.8 µM],–
Cc1ccc(S(=O)(=O)N2CC(=O)Nc3ccccc32)cc1C,2.2%,–
COc1ccc(CCNC(=O)C2CCCN(Cc3nc(-c4cccc(Cl)c4)oc3C)C2)cc1OC (centres undefined),162%,–
Cc1ccc(C(=O)NCC(=O)O)cc1S(=O)(=O)N1CCCCC1,-2%,–
O=C(NCc1ccccn1)c1cc2ccccc2oc1=O,0.3%,–
C=CC(=C)CCC=C(C)C,-13.4%,–
O=C(CCn1c(=O)[nH]c2ccccc2c1=O)NCCCN1CCN(c2cccc(Cl)c2)CC1,96.8%,–
CCOc1ccc(S(=O)(=O)n2ccnc2)c2ccccc12,–,3.98 µM [single pt active] (active)
CCN1CCCC1CNC(=O)c1cc2c(=O)n(C)c3ccccc3c2n1C (centres undefined),–,3.98 µM [single pt active] (active)
CC(C)(O)[C@H]1[C@H]2OC(=O)[C@@H]1[C@]1(O)C[C@H]3O[C@]34C(=O)O[C@H]2[C@]14C,3.7%,–
N#CC1=C(N)Oc2cc(O)ccc2C1C1CCCCC1 (centres undefined),-9.2%,–
Cc1cc(C)c(C#N)c(SCc2ccc3c(c2)OCO3)n1,-11.5%,–
O=C(CCC(=O)OCC(F)(F)C(F)F)NCc1ccccc1,7.3%,–
CCc1nnc(NC(=O)CSc2nnc(Cc3ccccc3)n2-c2ccc(OC)cc2)s1,49%,–
COc1ccc(C(=O)N/N=C2/C(=O)c3c(C)cc(C)cc3CC2(C)C)cc1,18.6% [at 5.75 µM],–
Cc1ccc(NC(=O)C2CC(c3ccc(F)cc3)=NO2)cc1 (centres undefined),9.7%,–
CC1(C)S[C@@H]2[C@@H](NC(=O)[C@@H](N)c3ccccc3)C(=O)N2[C@H]1C(=O)O,–,0.0501 µM (active)
Cc1ccc(OCc2nc(C#N)c(N3CCCC3)o2)cc1,28.1%,–
CCn1cc(C(=O)NC2CCCCCC2)c(=O)c2cc(S(=O)(=O)N3CCCCC3)ccc21,–,3.98 µM [single pt active] (active)
Cn1c(=O)oc2cc(S(=O)(=O)N3CCC(C(=O)Nc4ccc(OC(F)(F)F)cc4)CC3)ccc21,22.4%,–
Fc1ccc2nc(Nc3nc4c(s3)CCCC4)sc2c1,-20.6%,–
CC(C)[C@H](CO)Nc1nc(Nc2cc(N)cc(Cl)c2)c2ncn(C(C)C)c2n1,76.9%,–
O=C(NCc1ccco1)C1CCCN(S(=O)(=O)c2cnc[nH]2)C1 (centres undefined),–,3.98 µM [single pt active] (active)
O=C(NCc1ccc2c(c1)OCO2)C1CCCN(S(=O)(=O)c2cccs2)C1 (centres undefined),–,3.98 µM [single pt active] (active)
